{"source": "paper PMC7862700", "about": "“An all-to-all approach to the identification of sequence-specific readers for epigenetic DNA modifications on cytosine”", "experiment_in_all_cases": "DAPPL (digital affinity profiling via proximity ligation, sequencing); 10 mM Tris-HCl pH 7.5, 50 mM NaCl, 1 mM DTT, 4% glycerol, room temperature, 30 min; GST-TFs on glutathione beads, 16-mer random dsDNA library, 0.1% formaldehyde crosslink after washing; high values mean tight binding", "details_in_all_cases": "protein: recombinant; tags: N-terminal GST; dsDNA, one strand shown", "key": {"[1]": {"biological_target": "ETV1 (Homo sapiens, UniProt P50549 1-477)", "sequence (P50549 whole entry, the tested form may be a part)": "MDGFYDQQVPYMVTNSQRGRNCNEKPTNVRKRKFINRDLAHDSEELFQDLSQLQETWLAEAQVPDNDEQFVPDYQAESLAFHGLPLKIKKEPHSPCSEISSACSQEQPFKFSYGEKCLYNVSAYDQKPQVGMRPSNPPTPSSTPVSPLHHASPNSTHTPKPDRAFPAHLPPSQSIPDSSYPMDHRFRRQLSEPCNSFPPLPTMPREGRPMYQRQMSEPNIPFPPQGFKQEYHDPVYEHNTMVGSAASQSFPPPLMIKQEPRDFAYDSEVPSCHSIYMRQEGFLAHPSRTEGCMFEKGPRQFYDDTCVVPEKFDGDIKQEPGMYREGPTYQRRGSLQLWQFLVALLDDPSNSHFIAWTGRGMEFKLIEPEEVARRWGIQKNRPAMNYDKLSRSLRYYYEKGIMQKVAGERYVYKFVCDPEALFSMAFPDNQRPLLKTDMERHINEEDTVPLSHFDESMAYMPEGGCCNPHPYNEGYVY", "how_it_was_run": "(§1)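 Human transcription factors fused to GST were expressed in yeast, captured on glutathione beads, given DNA barcodes and pooled with a GST-only negative control. Pools were incubated with 200 nmole of a 16-mer random double-stranded DNA library in Tris/NaCl/DTT/glycerol buffer at room temperature for 30 min. They were then washed, crosslinked with 0.1% formaldehyde, proximity-ligated (BsaI/T4 ligase, 1 h, 37 °C), PCR-amplified and sequenced on an Illumina NextSeq500. Binding signal is each 6-mer's read frequency for a factor divided by its frequency for the GST control.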"}, "[2]": {"biological_target": "T1, ERF (Homo sapiens, UniProt P50548 1-548)", "T1 sequence": "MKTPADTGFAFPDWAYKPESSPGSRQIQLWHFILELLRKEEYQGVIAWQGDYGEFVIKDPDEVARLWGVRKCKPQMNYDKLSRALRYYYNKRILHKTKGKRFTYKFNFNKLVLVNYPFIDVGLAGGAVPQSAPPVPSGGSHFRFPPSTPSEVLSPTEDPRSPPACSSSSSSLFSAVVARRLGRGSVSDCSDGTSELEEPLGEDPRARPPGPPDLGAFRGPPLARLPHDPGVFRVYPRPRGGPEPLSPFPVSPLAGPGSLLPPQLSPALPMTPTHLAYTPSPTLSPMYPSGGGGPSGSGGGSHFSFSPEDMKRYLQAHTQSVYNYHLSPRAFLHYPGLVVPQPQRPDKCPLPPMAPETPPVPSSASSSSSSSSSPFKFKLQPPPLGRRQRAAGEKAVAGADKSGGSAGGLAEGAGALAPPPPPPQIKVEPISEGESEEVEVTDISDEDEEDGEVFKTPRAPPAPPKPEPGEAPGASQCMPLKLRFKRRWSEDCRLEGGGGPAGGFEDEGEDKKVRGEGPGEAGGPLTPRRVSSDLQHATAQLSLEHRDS", "how_it_was_run": "as §1"}, "[3]": {"biological_target": "T2, ETV3L (Homo sapiens, UniProt Q6ZN32 1-361)", "T2 sequence": "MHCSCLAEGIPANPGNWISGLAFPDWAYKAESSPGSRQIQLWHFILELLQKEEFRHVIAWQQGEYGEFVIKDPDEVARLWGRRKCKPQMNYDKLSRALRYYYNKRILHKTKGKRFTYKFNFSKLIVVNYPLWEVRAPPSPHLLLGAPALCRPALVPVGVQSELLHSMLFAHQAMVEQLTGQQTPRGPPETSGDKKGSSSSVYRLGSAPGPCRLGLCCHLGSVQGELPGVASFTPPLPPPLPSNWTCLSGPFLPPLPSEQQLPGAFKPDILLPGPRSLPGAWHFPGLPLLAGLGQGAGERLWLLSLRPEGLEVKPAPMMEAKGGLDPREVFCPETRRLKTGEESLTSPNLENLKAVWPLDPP", "how_it_was_run": "as §1"}, "[4]": {"biological_target": "T3, ETS2 (Homo sapiens, UniProt P15036 1-469)", "T3 sequence": "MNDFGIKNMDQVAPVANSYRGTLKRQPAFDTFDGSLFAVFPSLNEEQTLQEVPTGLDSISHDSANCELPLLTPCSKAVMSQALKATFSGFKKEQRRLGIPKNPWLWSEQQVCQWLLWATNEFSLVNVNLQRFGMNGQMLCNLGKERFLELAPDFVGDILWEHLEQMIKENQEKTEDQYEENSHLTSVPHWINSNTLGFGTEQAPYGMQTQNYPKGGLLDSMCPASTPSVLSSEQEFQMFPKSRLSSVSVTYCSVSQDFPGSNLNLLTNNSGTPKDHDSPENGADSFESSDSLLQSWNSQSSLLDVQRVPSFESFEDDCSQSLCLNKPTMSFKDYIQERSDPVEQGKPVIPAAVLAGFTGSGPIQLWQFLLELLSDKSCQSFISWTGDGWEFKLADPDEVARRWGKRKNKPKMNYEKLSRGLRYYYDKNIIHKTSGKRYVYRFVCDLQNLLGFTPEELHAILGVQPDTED", "how_it_was_run": "as §1"}, "[5]": {"biological_target": "T4, SPDEF (Homo sapiens, UniProt O95238 1-335)", "T4 sequence": "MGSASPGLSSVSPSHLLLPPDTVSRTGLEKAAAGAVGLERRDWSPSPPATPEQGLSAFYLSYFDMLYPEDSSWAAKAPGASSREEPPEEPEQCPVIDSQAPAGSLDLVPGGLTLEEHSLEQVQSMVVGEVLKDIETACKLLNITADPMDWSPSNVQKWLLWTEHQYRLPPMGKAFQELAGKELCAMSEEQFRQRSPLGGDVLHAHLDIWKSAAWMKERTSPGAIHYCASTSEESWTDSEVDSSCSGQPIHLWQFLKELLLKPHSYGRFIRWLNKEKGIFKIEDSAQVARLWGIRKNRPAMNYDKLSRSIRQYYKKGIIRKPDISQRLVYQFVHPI", "how_it_was_run": "as §1"}, "[6]": {"biological_target": "T5, ETV7 (Homo sapiens, UniProt Q9Y603 1-341)", "T5 sequence": "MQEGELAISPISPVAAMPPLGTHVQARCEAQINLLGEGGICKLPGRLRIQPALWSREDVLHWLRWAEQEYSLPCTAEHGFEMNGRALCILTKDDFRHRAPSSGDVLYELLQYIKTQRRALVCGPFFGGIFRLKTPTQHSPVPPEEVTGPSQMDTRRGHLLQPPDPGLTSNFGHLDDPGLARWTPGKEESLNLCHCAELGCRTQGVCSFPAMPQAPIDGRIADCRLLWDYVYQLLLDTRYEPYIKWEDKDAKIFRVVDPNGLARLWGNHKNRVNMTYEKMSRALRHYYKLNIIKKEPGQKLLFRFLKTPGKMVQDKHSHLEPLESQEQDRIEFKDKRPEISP", "how_it_was_run": "as §1"}, "[7]": {"biological_target": "T6, ELF5 (Homo sapiens, UniProt Q9UKW6-2 1-255)", "T6 sequence": "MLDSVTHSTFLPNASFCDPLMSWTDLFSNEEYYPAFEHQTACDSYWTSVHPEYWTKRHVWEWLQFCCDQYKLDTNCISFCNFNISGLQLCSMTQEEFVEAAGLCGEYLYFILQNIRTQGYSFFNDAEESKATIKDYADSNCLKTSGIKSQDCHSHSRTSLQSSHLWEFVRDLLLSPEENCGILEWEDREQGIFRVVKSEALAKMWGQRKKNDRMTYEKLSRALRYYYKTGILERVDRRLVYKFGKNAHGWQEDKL", "how_it_was_run": "as §1"}, "[8]": {"biological_target": "T7, ETV3 (Homo sapiens, UniProt P41162-2 1-143)", "T7 sequence": "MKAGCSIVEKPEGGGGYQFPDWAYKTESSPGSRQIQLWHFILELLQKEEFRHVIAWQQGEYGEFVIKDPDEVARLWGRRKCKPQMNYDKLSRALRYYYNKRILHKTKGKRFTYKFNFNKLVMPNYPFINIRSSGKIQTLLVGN", "how_it_was_run": "as §1"}, "[9]": {"biological_target": "ETV6 (Homo sapiens, UniProt P41212 1-452)", "sequence (P41212 whole entry)": "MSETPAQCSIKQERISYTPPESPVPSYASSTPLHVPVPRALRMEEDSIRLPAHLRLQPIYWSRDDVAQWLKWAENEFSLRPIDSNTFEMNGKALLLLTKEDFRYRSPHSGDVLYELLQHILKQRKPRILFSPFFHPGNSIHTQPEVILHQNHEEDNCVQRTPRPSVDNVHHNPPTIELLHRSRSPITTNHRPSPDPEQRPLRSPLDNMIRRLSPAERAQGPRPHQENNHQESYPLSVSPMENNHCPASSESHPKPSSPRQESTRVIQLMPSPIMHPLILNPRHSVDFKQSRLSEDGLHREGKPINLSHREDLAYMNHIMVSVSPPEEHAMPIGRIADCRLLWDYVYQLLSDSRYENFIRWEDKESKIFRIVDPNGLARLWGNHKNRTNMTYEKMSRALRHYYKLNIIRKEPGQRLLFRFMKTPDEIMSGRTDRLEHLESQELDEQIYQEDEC", "how_it_was_run": "as §1"}}, "data": [{"sequence": "ACTAAC", "values": [{"measurement": "binding signal", "setting": "[1]", "result": "1.25 fold enrichment (6-mer frequency, TF over GST control)"}, {"measurement": "binding signal", "setting": "[2]", "result": "1.34 fold enrichment (6-mer frequency, TF over GST control)"}, {"measurement": "binding signal", "setting": "[3]", "result": "1.29 fold enrichment (6-mer frequency, TF over GST control)"}, {"measurement": "binding signal", "setting": "[4]", "result": "1.29 fold enrichment (6-mer frequency, TF over GST control)"}, {"measurement": "binding signal", "setting": "[5]", "result": "1.2 fold enrichment (6-mer frequency, TF over GST control)"}, {"measurement": "binding signal", "setting": "[6]", "result": "1.21 fold enrichment (6-mer frequency, TF over GST control)"}, {"measurement": "binding signal", "setting": "[7]", "result": "1.29 fold enrichment (6-mer frequency, TF over GST control)"}, {"measurement": "binding signal", "setting": "[8]", "result": "1.24 fold enrichment (6-mer frequency, TF over GST control)"}, {"measurement": "binding signal", "setting": "[9]", "result": "1.22 fold enrichment (6-mer frequency, TF over GST control)"}]}]}
